# Tests used:
# [1] = biological target: Calcium/calmodulin-dependent protein kinase type 1 (Homo sapiens) (UniProt Q14012); conditions: at 10 µM
# [2] = biological target: Calcium/calmodulin-dependent protein kinase type II subunit beta (Homo sapiens) (UniProt Q13554); conditions: at 10 µM
# [3] = biological target: Calcium/calmodulin-dependent protein kinase type II subunit gamma (Homo sapiens) (UniProt Q13555); conditions: at 10 µM
# [4] = biological target: Calcium/calmodulin-dependent protein kinase type II subunit delta (Homo sapiens) (UniProt Q13557); conditions: at 1 µM
# Chain of Calcium/calmodulin-dependent protein kinase type II subunit delta (Homo sapiens) (Q13557 whole entry): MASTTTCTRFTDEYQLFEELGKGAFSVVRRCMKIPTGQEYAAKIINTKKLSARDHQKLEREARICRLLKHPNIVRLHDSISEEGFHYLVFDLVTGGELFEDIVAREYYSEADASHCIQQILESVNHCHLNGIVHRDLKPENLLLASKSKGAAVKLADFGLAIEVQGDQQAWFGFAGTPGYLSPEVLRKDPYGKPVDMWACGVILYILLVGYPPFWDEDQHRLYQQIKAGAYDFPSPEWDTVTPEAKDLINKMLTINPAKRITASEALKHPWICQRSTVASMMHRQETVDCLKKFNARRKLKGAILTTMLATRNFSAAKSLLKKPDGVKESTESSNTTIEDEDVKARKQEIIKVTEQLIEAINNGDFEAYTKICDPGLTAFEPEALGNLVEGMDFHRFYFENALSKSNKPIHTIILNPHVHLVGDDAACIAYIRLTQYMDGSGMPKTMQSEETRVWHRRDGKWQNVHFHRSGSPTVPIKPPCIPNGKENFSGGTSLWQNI
# [5] = biological target: Calcium/calmodulin-dependent protein kinase type II subunit delta (Homo sapiens) (UniProt Q13557); conditions: at 10 µM
# [6] = biological target: Calcium/calmodulin-dependent protein kinase type II subunit gamma (Homo sapiens) (UniProt Q13555); conditions: at 1 µM
# [7] = biological target: T1, Calcium/calmodulin-dependent protein kinase type IV (Homo sapiens) (UniProt Q16566); conditions: at 10 µM
# T1 sequence (whole entry): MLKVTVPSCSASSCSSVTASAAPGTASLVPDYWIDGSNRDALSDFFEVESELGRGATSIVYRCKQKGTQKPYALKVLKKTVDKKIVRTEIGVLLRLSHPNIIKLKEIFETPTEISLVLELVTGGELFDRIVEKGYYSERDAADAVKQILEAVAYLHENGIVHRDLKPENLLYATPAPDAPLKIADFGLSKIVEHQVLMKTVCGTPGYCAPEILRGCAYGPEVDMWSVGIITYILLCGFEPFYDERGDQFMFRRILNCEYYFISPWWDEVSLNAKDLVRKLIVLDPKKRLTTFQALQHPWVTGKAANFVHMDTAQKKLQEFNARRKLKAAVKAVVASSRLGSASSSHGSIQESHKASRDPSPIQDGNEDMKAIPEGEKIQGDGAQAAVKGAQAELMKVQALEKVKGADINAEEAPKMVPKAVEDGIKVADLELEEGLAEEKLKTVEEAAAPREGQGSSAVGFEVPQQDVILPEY
# [8] = biological target: Calcium/calmodulin-dependent protein kinase type II subunit beta (Homo sapiens) (UniProt Q13554); conditions: at 1 µM
# [9] = biological target: T1, Calcium/calmodulin-dependent protein kinase type IV (Homo sapiens); conditions: at 1 µM
# [10] = biological target: Calcium/calmodulin-dependent protein kinase type 1 (Homo sapiens) (UniProt Q14012); conditions: at 1 µM
# Chain of Calcium/calmodulin-dependent protein kinase type II subunit beta (Homo sapiens) (Q13554 whole entry): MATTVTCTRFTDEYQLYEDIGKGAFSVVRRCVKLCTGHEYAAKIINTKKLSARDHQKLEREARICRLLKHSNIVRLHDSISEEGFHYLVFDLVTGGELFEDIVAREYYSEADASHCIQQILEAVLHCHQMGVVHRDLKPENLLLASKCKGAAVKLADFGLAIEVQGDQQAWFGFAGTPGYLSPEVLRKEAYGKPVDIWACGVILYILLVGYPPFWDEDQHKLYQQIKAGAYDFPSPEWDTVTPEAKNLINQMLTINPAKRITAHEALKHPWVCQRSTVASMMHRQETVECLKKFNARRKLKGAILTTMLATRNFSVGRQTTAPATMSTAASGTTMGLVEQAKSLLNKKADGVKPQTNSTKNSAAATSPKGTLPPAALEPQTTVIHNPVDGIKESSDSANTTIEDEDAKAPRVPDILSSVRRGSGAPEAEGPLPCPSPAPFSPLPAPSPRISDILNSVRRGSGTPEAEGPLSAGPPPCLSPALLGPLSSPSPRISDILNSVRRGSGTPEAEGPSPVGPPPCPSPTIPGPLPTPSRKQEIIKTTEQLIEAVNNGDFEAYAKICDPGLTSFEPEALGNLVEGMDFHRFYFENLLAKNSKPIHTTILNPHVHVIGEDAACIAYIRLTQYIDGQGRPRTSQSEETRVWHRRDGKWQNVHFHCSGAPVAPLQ
# Chain of Calcium/calmodulin-dependent protein kinase type 1 (Homo sapiens) (Q14012 whole entry, looked up): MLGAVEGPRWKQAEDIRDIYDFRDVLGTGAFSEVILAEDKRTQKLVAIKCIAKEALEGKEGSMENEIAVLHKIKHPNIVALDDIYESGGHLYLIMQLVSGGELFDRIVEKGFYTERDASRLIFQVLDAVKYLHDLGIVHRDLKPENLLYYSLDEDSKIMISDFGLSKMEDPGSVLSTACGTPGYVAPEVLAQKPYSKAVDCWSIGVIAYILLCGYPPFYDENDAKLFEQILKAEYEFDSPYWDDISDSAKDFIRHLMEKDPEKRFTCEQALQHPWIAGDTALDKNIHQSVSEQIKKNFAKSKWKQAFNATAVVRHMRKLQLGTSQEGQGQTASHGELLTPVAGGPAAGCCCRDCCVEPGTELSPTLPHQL
# Chain of Calcium/calmodulin-dependent protein kinase type II subunit gamma (Homo sapiens) (Q13555 whole entry): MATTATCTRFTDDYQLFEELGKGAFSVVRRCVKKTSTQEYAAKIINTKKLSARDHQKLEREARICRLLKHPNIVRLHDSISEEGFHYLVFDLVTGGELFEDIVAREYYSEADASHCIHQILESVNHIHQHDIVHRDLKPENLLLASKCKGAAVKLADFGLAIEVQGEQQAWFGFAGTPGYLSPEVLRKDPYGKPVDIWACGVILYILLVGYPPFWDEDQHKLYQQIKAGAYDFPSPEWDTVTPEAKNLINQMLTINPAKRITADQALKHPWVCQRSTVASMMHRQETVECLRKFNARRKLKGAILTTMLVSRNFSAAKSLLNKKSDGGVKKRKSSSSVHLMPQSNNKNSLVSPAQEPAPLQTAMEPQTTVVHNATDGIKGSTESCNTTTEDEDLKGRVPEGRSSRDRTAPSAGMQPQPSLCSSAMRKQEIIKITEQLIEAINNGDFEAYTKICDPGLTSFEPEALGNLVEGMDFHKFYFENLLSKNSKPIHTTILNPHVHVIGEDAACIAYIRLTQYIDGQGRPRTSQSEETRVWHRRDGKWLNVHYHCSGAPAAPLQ
compound,measurement,setting,value
O=C1Nc2ccccc2/C1=C\c1c(Cl)[nH]c2ccccc12,residual activity,[1],51%
same,residual activity,[2],25%
same,residual activity,[3],39%
same,residual activity,[4],87%
same,residual activity,[5],34%
CCOc1nc(NC(=O)Cc2cc(OC)ccc2OC)cc(N)c1C#N,residual activity,[1],78%
Oc1cccc(-c2nc(N3CCOCC3)c3oc4ncccc4c3n2)c1,residual activity,[2],90%
same,residual activity,[6],98%
same,residual activity,[3],66%
same,residual activity,[7],75%
O=C1Cc2c([nH]c3ccc([N+](=O)[O-])cc23)-c2ccccc2N1,residual activity,[8],61%
same,residual activity,[2],76%
same,residual activity,[6],24%
same,residual activity,[4],32%
same,residual activity,[5],20%
COc1cc2nccc(Oc3ccc(NC(=S)NC(=O)c4ccccc4C)cc3)c2cc1OC,residual activity,[1],75%
same,residual activity,[8],79%
same,residual activity,[2],66%
same,residual activity,[5],85%
same,residual activity,[9],121%
same,residual activity,[7],84%
COc1ccc(Cl)cc1NC(=O)Nc1cc(C)nc2ccccc12,residual activity,[8],88%
same,residual activity,[2],72%
O=S(=O)(NCCNC/C=C/c1ccc(Br)cc1)c1cccc2cnccc12,residual activity,[8],76%
same,residual activity,[2],29%
same,residual activity,[6],100%
same,residual activity,[3],41%
same,residual activity,[5],35%
CC(C)[C@H](CO)Nc1nc(Nc2cc(N)cc(Cl)c2)c2ncn(C(C)C)c2n1,residual activity,[8],92%
same,residual activity,[2],58%
same,residual activity,[6],76%
same,residual activity,[3],20%
same,residual activity,[4],80%
same,residual activity,[5],24%
same,residual activity,[9],96%
same,residual activity,[7],33%
CN([C@@H](Cc1ccc(OS(=O)(=O)c2cccc3cnccc23)cc1)C(=O)N1CCN(c2ccccc2)CC1)S(=O)(=O)c1cccc2cnccc12,residual activity,[8],100%
same,residual activity,[2],78%
same,residual activity,[4],99%
N#C/C(=C\c1ccc(O)c(O)c1)C(=O)NCc1ccccc1,residual activity,[1],87%
same,residual activity,[2],89%
same,residual activity,[9],121%
same,residual activity,[7],84%
O=c1cc(N2CCOCC2)oc2c(-c3ccccc3)cccc12,residual activity,[1],55%
same,residual activity,[2],79%
CN(C)S(=O)(=O)c1ccc2c(c1)/C(=C/c1cc3c([nH]1)CCCC3)C(=O)N2,residual activity,[1],94%
same,residual activity,[8],71%
same,residual activity,[2],59%
same,residual activity,[6],17%
same,residual activity,[3],12%
same,residual activity,[4],18%
same,residual activity,[5],13%
same,residual activity,[9],89%
same,residual activity,[7],98%
CCN1/C(=C/C(C)=O)Sc2ccc(OC)cc21,residual activity,[2],70%
NC(=O)c1ccc(-c2nc(-c3ccc4c(c3)OCCO4)c(-c3ccccn3)[nH]2)cc1,residual activity,[10],91%
same,residual activity,[1],73%
same,residual activity,[2],88%
same,residual activity,[4],100%
same,residual activity,[5],98%
CCCCc1c(-c2ccc(O)cc2)[nH]c2nccnc12,residual activity,[1],71%
same,residual activity,[8],77%
same,residual activity,[2],51%
same,residual activity,[4],62%
same,residual activity,[5],22%
CSc1nc(-c2ccc(F)cc2)c(-c2ccnc(NC(C)c3ccccc3)c2)[nH]1 (centres undefined),residual activity,[1],87%
same,residual activity,[2],75%
same,residual activity,[6],98%
same,residual activity,[3],83%
same,residual activity,[4],102%
same,residual activity,[5],83%
same,residual activity,[7],92%
O=C(c1cc2cc(O)ccc2[nH]1)c1cc2cc(O)ccc2[nH]1,residual activity,[1],37%
same,residual activity,[8],53%
same,residual activity,[2],14%
same,residual activity,[6],30%
same,residual activity,[3],2%
same,residual activity,[4],23%
same,residual activity,[5],4%
same,residual activity,[9],114%
same,residual activity,[7],76%
Fc1ccc(-c2nc3n(c2-c2ccncc2)CCS3)cc1,residual activity,[8],100%
same,residual activity,[2],95%
COc1cc2c(cc1OC)-c1n[nH]c(Nc3cccc(F)c3)c1C2,residual activity,[2],56%
same,residual activity,[6],99%
same,residual activity,[3],60%
COc1ccc(COc2ccc(Cc3cnc(N)nc3N)cc2OC)cc1,residual activity,[1],76%
same,residual activity,[9],130%
CCOC(=O)c1c(C)[nH]c(/C=C2\C(=O)Nc3ccccc32)c1C,residual activity,[1],77%
same,residual activity,[8],98%
same,residual activity,[2],93%
same,residual activity,[6],77%
same,residual activity,[3],48%
same,residual activity,[4],79%
same,residual activity,[5],59%
N#Cc1c(NC(=O)c2cccc3ccccc23)sc2c1CCCC2,residual activity,[8],94%
same,residual activity,[2],81%
same,residual activity,[3],97%
same,residual activity,[5],88%
same,residual activity,[7],87%
Nc1nc(Nc2ccc(S(N)(=O)=O)cc2)nn1C(=O)c1c(F)cccc1F,residual activity,[1],60%
same,residual activity,[2],43%
same,residual activity,[6],73%
same,residual activity,[3],19%
same,residual activity,[4],75%
same,residual activity,[5],31%
same,residual activity,[7],64%
COc1ccc(CNC(=O)Nc2ncc([N+](=O)[O-])s2)cc1,residual activity,[1],72%
Nc1nccc(-c2c(-c3ccc(F)cc3)ncn2C2CCNCC2)n1,residual activity,[2],55%
same,residual activity,[3],62%
same,residual activity,[4],100%
same,residual activity,[5],56%
O=C1NC(=O)C(c2c[nH]c3ccccc23)=C1c1c[nH]c2ccccc12,residual activity,[1],57%
same,residual activity,[8],68%
same,residual activity,[2],13%
same,residual activity,[6],40%
same,residual activity,[3],4%
same,residual activity,[4],28%
same,residual activity,[5],4%
same,residual activity,[9],100%
same,residual activity,[7],54%
O=C(Nc1nc2ccccc2n1CCN1CCOCC1)c1cccc([N+](=O)[O-])c1,residual activity,[8],83%
same,residual activity,[2],83%
same,residual activity,[3],76%
same,residual activity,[4],103%
same,residual activity,[5],85%
same,residual activity,[9],115%
same,residual activity,[7],53%
O=C1C(Cl)=C(N2C(=O)CCC2=O)C(=O)c2ccccc21,residual activity,[1],78%
same,residual activity,[8],90%
same,residual activity,[2],86%
same,residual activity,[4],97%
same,residual activity,[5],99%
same,residual activity,[7],10%
N#C/C(=C1/Nc2ccccc2S1)c1ccnc(NCCc2cccnc2)n1,residual activity,[2],25%
same,residual activity,[6],80%
same,residual activity,[3],21%
same,residual activity,[4],83%
same,residual activity,[5],24%
same,residual activity,[9],88%
same,residual activity,[7],34%
Cc1cc(C)c(/C=C2\C(=O)Nc3ccccc32)[nH]1,residual activity,[6],32%
same,residual activity,[3],-1%
same,residual activity,[4],38%
same,residual activity,[5],9%
same,residual activity,[9],104%
same,residual activity,[7],60%
CCCC(=O)Oc1ccc2[nH]c(C(=O)c3cc4ccccc4[nH]3)cc2c1,residual activity,[1],89%
same,residual activity,[8],86%
same,residual activity,[2],85%
same,residual activity,[6],99%
same,residual activity,[3],102%
same,residual activity,[5],83%
same,residual activity,[7],53%
